Results: the supplement of paper PMC13380429

Legend:
[1] = tested on: Vero E6 infected with SARS-CoV-2; assay: morphology score (similarity to uninfected cells); higher = more like uninfected cells; conditions: 24 h
[2] = tested on: Vero E6 infected with SARS-CoV-2; assay: SARS-CoV-2 infection rate relative to infected DMSO; higher = more infection, active = 60 or less; conditions: 24 h

| SMILES | morphology score [1] | SARS-CoV-2 infection rate [2] |
| --- | --- | --- |
| CNS(=O)(=O)Cc1ccc2[nH]cc(CCN(C)C)c2c1 [sumatriptan] (10 µM) | 0.205 | 98% (inactive) |
| NC(=O)[C@@H]1CC[C@@H]2CN1C(=O)N2OS(=O)(=O)O [avibactam] (10 µM) | 0.0638 | 108% (inactive) |
| CC(C)c1cc(C(C)C)c(CC(=O)NS(=O)(=O)Oc2c(C(C)C)cccc2C(C)C)c(C(C)C)c1 [avasimibe] (10 µM) | 0.0222 | 110% (inactive) |
| O=C(O)C(O)Cc1ccc(O)c(O)c1 (stereo not drawn) [sodium-danshensu] (10 µM) | 0.114 | 106% (inactive) |
| C/C=C1/[C@H](O[C@@H]2O[C@H](CO)[C@@H](O)[C@H](O)[C@H]2O)OC=C(C(=O)OC)[C@H]1CC(=O)OCCc1ccc(O)c(O)c1 [oleuropein] (10 µM) | -0.0158 | 112% (inactive) |
| Oc1cccc2cccnc12 [oxyquinoline] (10 µM) | 0.202 | 93.5% (inactive) |
| CN1Cc2c(C(=O)OC(C)(C)C)ncn2-c2ccsc2C1=O (10 µM) | -0.00637 | 102% (inactive) |
| CC(C)c1cnn2c(NCc3ccccc3)cc(NCCCCCCN)nc12 (10 µM) | 0.714 | 41% (active) |
| Nc1nc(OCc2cc(Br)cs2)c2[nH]cnc2n1 [lomeguatrib] (10 µM) | 0.19 | 104% (inactive) |
| Cc1ccc2c(=O)c3cccc(CC(=O)O)c3oc2c1C (10 µM) | -0.0879 | 114% (inactive) |
| Nc1cccc(CNC(=O)c2ccc(Oc3ccc(OCc4cccc(F)c4)cc3)nc2)c1 (10 µM) | -0.419 | 119% (inactive) |
| CN(C)CCc1ccc(O)cc1 [hordenine] (10 µM) | 0.163 | 90.5% (inactive) |
| NC(=O)c1ccc([N+](=O)[O-])cc1Cl [aklomide] (10 µM) | -0.229 | 114% (inactive) |
| O=C(CCc1ccc(O)cc1)c1c(O)cc(O)cc1O[C@@H]1O[C@H](CO)[C@@H](O)[C@H](O)[C@H]1O [phlorizin] (10 µM) | 0.166 | 112% (inactive) |
| N=C1N[C@H]2[C@H](CS[C@H]2CCCCC(=O)O)N1 [2-iminobiotin] (10 µM) | 0.0808 | 99% (inactive) |
| CCN(CC)c1ccc(/C=N/NC(=O)c2ccc(O)cc2)cc1 (10 µM) | -0.186 | 107% (inactive) |
| Oc1ccc2ccccc2c1Cc1c(O)ccc2ccccc12 (10 µM) | 0.0699 | 104% (inactive) |
| COc1ccc(-c2ccc3c(N4CCOC[C@@H]4C)nc(N4CCOC[C@@H]4C)nc3n2)cc1CO (0.833333 µM) | -0.0692 | 105% (inactive) |
| CN(C)C(=O)C(=O)c1cn(C)c2cc(Cl)c(C(=O)N3CCC(Cc4ccc(F)cc4)CC3)cc12 (10 µM) | 0.323 | 82% (inactive) |
| CCCOc1ccc2c(c1)CC[C@@H]1[C@@H]2CC[C@]2(C)[C@@H](OC)CC[C@@H]12 [promestriene] (10 µM) | 0.169 | 99.5% (inactive) |
| COc1ccc(Nc2ncnc3ccc(OC)cc23)cc1 (10 µM) | -0.228 | 122% (inactive) |
| CCOC(=O)Nc1ccc(NCc2ccc(F)cc2)nc1N [flupirtine] (10 µM) | 0.0326 | 99% (inactive) |
| C[N+](C)(C)CCCCCNCC12CC3CC(CC(C3)C1)C2 (10 µM) | -0.0308 | 112% (inactive) |
| COc1ccc(Cl)c(Nc2nc3ccccc3nc2NS(=O)(=O)c2cccc(NC(=O)C(C)(C)N)c2)c1 [pilaralisib] (10 µM) | 0.0424 | 103% (inactive) |
| CSc1ccc(C(=O)/C=C/c2cc(C)c(OC(C)(C)C(=O)O)c(C)c2)cc1 [elafibranor] (10 µM) | 0.00446 | 110% (inactive) |
| CC(Oc1c(Cl)cccc1Cl)C1=NCCN1 (stereo not drawn) [lofexidine] (10 µM) | -0.13 | 102% (inactive) |
| CC(C)(C)NCC(O)c1ccc(O)c(CO)c1 (stereo not drawn) [albuterol] (10 µM) | 0.108 | 100% (inactive) |
| CC(C)N(CCC(=O)c1ccc2ccccc2c1)Cc1ccccc1 (10 µM) | 0.0866 | 104% (inactive) |
| O=C(O)c1ccccc1 [benzoic-acid] (10 µM) | 0.0363 | 110% (inactive) |
